# Columns and labels:
# Conditions in all cases: Compound Concentration (nM):1000
# [1] = tested on: T1, MRCKA
# T1 construct: gene CDC42BPA
# [2] = tested on: T2, MRCKB
# T2 construct: gene CDC42BPB
# [3] = tested on: MST1R
# [4] = tested on: T3, MST1
# T3 construct: gene STK4
# [5] = tested on: T4, MST2
# T4 construct: gene STK3
# [6] = tested on: T5, MST3
# T5 construct: gene STK24
# [7] = tested on: MST4
# [8] = tested on: MTOR
# [9] = tested on: MUSK
# [10] = tested on: MYLK2
# [11] = tested on: MYLK4
# [12] = tested on: MYLK
# [13] = tested on: MYO3A
# [14] = tested on: MYO3B
# [15] = tested on: T6, NDR1
# T6 construct: gene STK38
# [16] = tested on: T7, NDR2
# T7 construct: gene STK38L
# [17] = tested on: NEK10
# [18] = tested on: NEK11
# [19] = tested on: NEK1
# [20] = tested on: NEK2
# 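Further: KINOMEscan scanMAX binding as percent activity remaining versus control; lower means stronger binding.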
Compound,Percent Control [1] [%],Percent Control [2] [%],Percent Control [3] [%],Percent Control [4] [%],Percent Control [5] [%],Percent Control [6] [%],Percent Control [7] [%],Percent Control [8] [%],Percent Control [9] [%],Percent Control [10] [%],Percent Control [11] [%],Percent Control [12] [%],Percent Control [13] [%],Percent Control [14] [%],Percent Control [15] [%],Percent Control [16] [%],Percent Control [17] [%],Percent Control [18] [%],Percent Control [19] [%],Percent Control [20] [%]
NS(=O)(=O)c1ccc(N/N=C2\C(=O)Nc3ccc(C(=O)NCCc4c[nH]cn4)cc32)cc1 [GW300660X],100,100,100,100,60,100,25,91,100,100,87,79,100,100,77,100,100,100,100,100
COC(=O)Nc1nc2ccc(Oc3ccc(NC(=O)Nc4cc(C(F)(F)F)ccc4F)cc3)cc2s1.Cl [GW693917A],90,96,100,100,100,95,72,100,9.7,47,93,100,93,100,86,94,90,100,94,82
COc1cccc(-n2ncc3c(N/N=C/c4ccncc4)ncnc32)c1 [GW784752X],100,100,100,100,100,93,74,100,100,91,100,89,100,100,96,100,84,100,84,100
Cl.O=C(O[C@H]1CN[C@H](C#Cc2cc3ncnc(Nc4ccc5c(cnn5Cc5ccccc5)c4)c3s2)C1)N1CCOCC1 [GSK200398A],100,86,100,100,100,83,100,100,100,100,91,100,100,100,100,100,96,100,68,72
COc1cccc(-c2c[nH]c3c(N/N=C/c4ccncc4)ncnc23)c1 [GW814408X],100,100,88,100,100,74,21,100,100,68,100,100,100,100,93,98,92,100,95,100
NS(=O)(=O)c1ccc(N/N=C2\C(=O)Nc3ccc(C(=O)NCc4ccncc4)cc32)cc1 [GW300657X],100,98,100,100,45,73,75,97,83,100,83,45,68,100,76,82,48,40,80,79
Cl.O=S1CCN(Cc2ccc(-c3ccc4ncnc(Nc5ccc(OCc6ccccc6)c(F)c5)c4c3)o2)CC1 [GW576924A],100,100,100,100,100,100,100,100,100,100,100,100,100,100,99,100,100,100,93,100
COc1cc(C=NNc2ncnc3c2cnn3-c2ccccc2)ccc1O [GW513184X],100,100,29,100,94,100,58,93,100,43,100,100,100,95,100,100,100,100,100,100
COc1cc(C)c(N(C)C(=O)CN(C)C)cc1Nc1nc(Nc2cccc(F)c2C(N)=O)c2cc[nH]c2n1 [GSK2219385],100,94,100,100,85,93,100,100,84,100,100,10,96,100,100,85,52,100,100,72
COc1cc2ncnc(Nc3ccc4c(cnn4Cc4ccccc4)c3)c2cc1OC.Cl [GW282449A],100,100,100,100,100,100,94,100,100,100,100,100,100,100,100,100,100,100,95,100
